About 83,000 compounds went through this panel and 20% of them were active in at least one assay; those are over-represented in the sample as a whole.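 Single-dose data. Exposure time 48 hours. Values below 10 considered active.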 Values without a mark were called inactive. Active and inactive are the calls of the source.
How the values were obtained:
Test in all cases: NCI-60 one-dose screen, 48 h (100 = growth as untreated, 0 = no growth, -100 = all killed)
SK-MEL-2 melanoma = settings: 10 µM unless noted
EKVX NSCLC = settings: 10 µM unless noted
SN12C renal = settings: 10 µM unless noted
UO-31 renal = settings: 10 µM unless noted
TK-10 renal = settings: 10 µM unless noted
ACHN renal = settings: 10 µM unless noted
CAKI-1 renal = settings: 10 µM unless noted
A498 renal = settings: 10 µM unless noted
CCRF-CEM leukemia = settings: 10 µM unless noted
MOLT-4 leukemia = settings: 10 µM unless noted
RPMI-8226 leukemia = settings: 10 µM unless noted
OVCAR-8 ovarian = settings: 10 µM unless noted
OVCAR-5 ovarian = settings: 10 µM unless noted
SK-OV-3 ovarian = settings: 10 µM unless noted
IGROV1 ovarian = settings: 10 µM unless noted
OVCAR-3 ovarian = settings: 10 µM unless noted
HS 578T breast = settings: 10 µM unless noted
NCI/ADR-RES ovarian = settings: 10 µM unless noted
OVCAR-4 ovarian = settings: 10 µM
SR leukemia = settings: 10 µM unless noted

SMILES | growth (SK-MEL-2 melanoma) | growth (EKVX NSCLC) | growth (SN12C renal) | growth (UO-31 renal) | growth (TK-10 renal) | growth (ACHN renal) | growth (CAKI-1 renal) | growth (A498 renal) | growth (CCRF-CEM leukemia) | growth (MOLT-4 leukemia) | growth (RPMI-8226 leukemia) | growth (OVCAR-8 ovarian) | growth (OVCAR-5 ovarian) | growth (SK-OV-3 ovarian) | growth (IGROV1 ovarian) | growth (OVCAR-3 ovarian) | growth (HS 578T breast) | growth (NCI/ADR-RES ovarian) | growth (OVCAR-4 ovarian) | growth (SR leukemia)
CC(C)CCNCC(C)(C)O | 107% | 106% | 110% | 92.3% | 104% | 107% | 99.1% | 105% | 116% | 110% | 120% | 99.4% | 101% | 110% | 118% | 119% | 118% | 118% |  | 
Cc1ncc(C(=O)Nc2ccc(CN3CCN(C)CC3)c(C(F)(F)F)c2)cc1C#Cc1c(N)ncc2ccc(C#N)cc12 | 39.7% | 57.5% | 32.9% | 19.3% | 37% | 12.3% | 16.1% | 6.65% (active) | 38.1% | 37.3% | 40.6% | 53.2% | 41.2% |  |  | 37.8% | 26.9% | 61.7% | 44.5% | 
CC1Cc2ccc(OCCN(C)C)cc2C1=O (stereo not drawn) | 91.9% | 109% | 101% | 88.1% | 84.6% | 106% | 98% | 91.2% | 103% | 102% | 88.4% | 101% | 105% | 97.8% | 106% | 110% | 97.3% | 107% | 110% | 
CCOc1cccc2c(NC(C)CCCN(CC)CC)c(C)cnc12 (stereo not drawn) | 105% | 104% | 95.2% | 73.3% | 101% | 109% | 103% | 97.7% | 108% | 93.2% | 107% | 103% | 106% | 95.8% | 102% | 110% |  | 114% | 108% | 
c1ccc(-c2n[nH]c(-c3ccccn3)n2)nc1 | 108% | 98.5% | 111% | 93.8% | 116% | 107% | 81.1% | 224% | 103% | 128% | 104% | 107% | 100% | 108% | 116% | 144% | 139% | 90.4% | 103% | 
COc1ccc(/C=C2\N=C(Nc3ccccc3)N(NC(=O)c3ccccn3)C2=O)cc1 | 102% | 91.5% | 94.7% | 72.3% | 127% | 99.4% | 87.5% | 81.5% | 99.2% | 76.7% | 88.2% | 100% | 122% |  | 95.7% | 105% | 95.3% | 97% |  | 95.2%
CCN(CC)c1ccc2cc(C(Nc3ccc(C)cc3)c3nnnn3C(C)(C)C)c(=O)oc2c1 (stereo not drawn) | 94.3% | 86.9% | 91.8% | 72.5% | 90.7% | 98.2% | 79.2% | 94.7% | 98.6% | 65.5% | 87.4% | 98.4% | 101% | 102% | 97.4% | 101% | 90.7% | 90.6% |  | 
CCc1ccc(-c2ccc(COc3ccc(CC4SC(=O)NC4=O)cc3)cc2)cc1 (stereo not drawn) | 71.6% | 63% | 74.5% | 61.1% | 92.8% | 69.5% | 51% | 100% | 61.3% | 58.5% | 57.5% | 77.2% | 91.2% | 84.9% | 63.8% | 73.6% | 80.9% | 65.1% | 58.6% | 
c1cc2ccc1CNCCN1CCNCc3ccc(cc3)Oc3ccc(cc3)CNCCN(CCNCc3ccc(cc3)O2)CCNCc2ccc(cc2)Oc2ccc(cc2)CNCC1 | -94.5% (active) | 15.2% | -80.5% (active) | 85.3% | 29.4% | 84.4% | 47.5% | 48% | -17.4% (active) | -45.4% (active) | -49% (active) | -7.54% (active) | -55.1% (active) |  | -64.3% (active) | -94.6% (active) |  | 103% |  | -40.1% (active)
COc1ccc(-c2c(C)nn3c(NCCN4CCOCC4)cc(C)nc23)cc1OC | 104% | 83.9% | 100% | 104% | 102% | 106% | 75.2% | 78% | 97.6% | 90.2% | 105% | 103% | 94.3% | 101% | 117% | 103% | 79% | 99.8% |  | 
C=CCCC1(C)NC(=O)NC1=O (stereo not drawn) | 102% | 105% | 97.9% | 97.8% | 89.9% | 112% | 93.3% | 88.5% | 85.6% | 83.7% | 104% | 102% | 102% | 94.6% | 115% | 106% | 105% | 103% | 99.4% | 
CC(=O)Nc1ccc2nc3ccc(NC(C)=O)cc3[n+](-c3ccccc3)c2c1 | 106% | 118% | 104% | 93.3% | 140% | 98.9% | 122% | 158% | 73.1% | 38.9% | 62.1% | 93.5% | 113% |  | 92.8% | 49.2% | 263% | 107% | 86% | 
ClC1=C(Cl)C(Cl)=C(Cl)C1=Cc1ccccc1 | -28% (active) | -4.72% (active) | -57% (active) | -87.1% (active) | -36.3% (active) | -35.5% (active) | -37.9% (active) | -74.1% (active) | 8.52% (active) | 2.93% (active) | -22.7% (active) | -18.9% (active) | -60.9% (active) | 38.8% |  | -96.5% (active) | 6.95% (active) | -26.5% (active) |  | 4.43% (active)
CC1(C)C(=NO)C(C)(C)C1=NO | 117% | 114% | 110% | 104% | 104% | 112% | 109% | 109% | 7.92% (active) | 8.62% (active) | 76.2% | 113% | 103% | 125% |  | 117% |  | 106% |  | 103%
O=C(Nc1cccc2cccnc12)c1cc(C(=O)c2ccc(Cl)cc2)n2ccc(-c3ccncc3)cc12 | 112% | 107% | 101% | 81.4% | 108% | 99.7% | 83.4% | 90.5% | 115% | 129% | 103% | 97.8% | 98.9% | 92.1% |  | 111% | 89.6% | 105% |  | 125%
COc1ccc(NC(=O)Nc2ccc(-c3cccnc3)cc2N2CCC(CO)CC2)cc1 | 73.6% | 60% | 70.9% | 97.8% | 47.1% | 97.3% | 64.1% | 9.13% (active) | 95.4% | 93.2% | 54.4% | 79.1% | 49.6% | 71.7% | 110% | 40.2% | 62.6% | 64.4% | 73.8% | 
N#Cc1c(N2CCOCC2)nc(=S)[nH]c1-c1ccco1 | 37.1% | 48.8% | 77.6% | 66% | 47.1% | 64.2% | 58.2% | -1.37% (active) | 49.6% |  | 43% | 80.3% | 69% | 55% | 20.7% | 64.7% |  | 40.2% | 66.2% | 17.8%

Reference: PubChem BioAssay (NCI)
